The results in this text go back to PubChem BioAssay (NCATS).

Results filed as inconclusive are left out. The source made the active and inactive calls. The call rests on the fitted dose curve; in most records, active means well fitted curve in the direction sought with a large enough effect; inconclusive means small, poorly fitted or top-dose-only effect, or another doubt; inactive means no such curve, though single readings can be large; an effect the other way counts as inactive or inconclusive.

Test [1] in a line: qHTS of pediatric cancer cell lines to identify multiple opportunities for drug repurposing: Primary screen for SK-N-SH cells (AID 1347098).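 Further: DMSO served as neutral control and bortezomib at 2.3 µM as positive control; nearly all actives have a fitted effect of over 65% in size.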 The essentials:
(§1)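 Cells (500-1,000/well) rested 5 h, then received compounds for 48 h; metabolically active cells were measured by CellTiter-Glo luminescence. Final concentrations spanned up to 46 µM (MIPE, 11-point) or 0.59 nM-46 µM (NPC, 8-point) in primary screens, 11-point in follow-ups.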
For orientation: qHTS replaces the single test concentration by a dilution series.

Test [2] is described as follows: qHTS of pediatric cancer cell lines to identify multiple opportunities for drug repurposing: Primary screen for NB1643 cells (AID 1347099). Further: nearly all actives have a fitted effect of over 50% in size. Further: potency means the concentration at half of the fitted maximal effect. The essentials: (§2)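 Following a 5-hour attachment period, cells at 500-1,000/well received compounds and were cultured for 48 hours. CellTiter-Glo was added and luminescence read to estimate viable, metabolically active cells.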

A short description of test [3]: qHTS of pediatric cancer cell lines to identify multiple opportunities for drug repurposing: Primary screen for LAN-5 cells (AID 1347100). Further: potency means the concentration at half of the fitted maximal effect. The essentials: as §1
The nature of test [4]: qHTS of pediatric cancer cell lines to identify multiple opportunities for drug repurposing: Primary screen for Rh18 cells (AID 1347102). Further: nearly all actives have a fitted effect of over 65% in size. Further: potency means the concentration at half of the fitted maximal effect. In outline: as §1
A short description of test [5]: qHTS of pediatric cancer cell lines to identify multiple opportunities for drug repurposing: Primary screen for OHS-50 cells (AID 1347103). Further: nearly all actives have a fitted effect of over 40% in size. Further: potency means the concentration at half of the fitted maximal effect. In outline:
as §1

Test [6] is described as follows: qHTS of pediatric cancer cell lines to identify multiple opportunities for drug repurposing: Primary screen for RD cells (AID 1347104). Further: nearly all actives have a fitted effect of over 55% in size. Further: potency means the concentration at half of the fitted maximal effect. The essentials:
as §2

Test [7] can be described thus: qHTS of pediatric cancer cell lines to identify multiple opportunities for drug repurposing: Primary screen for MG 63 (6-TG R) cells (AID 1347105). Further: nearly all actives have a fitted effect of over 50% in size. Further: potency means the concentration at half of the fitted maximal effect. In outline:
as §2

Test [8] is described as follows: qHTS of pediatric cancer cell lines to identify multiple opportunities for drug repurposing: Primary screen for control Hh wild type fibroblast cells (AID 1347106).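 Further: series mostly up to about 46 µM; a drop in luminescence marks cytotoxicity and a rise apparent proliferation; nearly all actives have a fitted effect of over 55% in size.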 In outline: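 Cells (500-1,000/well) in growth media were settled 5 h at 37 degrees C, then given compounds for 48 h. Viability was read as CellTiter-Glo luminescence. Primary runs used MIPE at 11 points (0.78 nM-46 µM) and NPC at 8 points (0.59 nM-46 µM); follow-ups used 11 points.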

Test [9] is described as follows: qHTS of pediatric cancer cell lines to identify multiple opportunities for drug repurposing: Primary screen for Rh30 cells (AID 1347107). Further: series mostly up to about 46 µM; nearly all actives have a fitted effect of over 75% in size. The essentials: as §1
Test [10] in a line: qHTS of pediatric cancer cell lines to identify multiple opportunities for drug repurposing: Primary screen for BT-12 cells (AID 1347101). Further: nearly all actives have a fitted effect of over 25% in size. Further: potency means the concentration at half of the fitted maximal effect. In outline:
as §1

In the case of `C=C(C)[C@H]1CN[C@H](C(=O)O)[C@H]1CC(=O)O`, the Potency result in [1], in test [2], in test [3], in [4], in [5] and in [6] was “inactive” throughout. Further, in test [7], the Potency entry is “inactive”. For the same compound, the compound was classed as inactive in test [8] and in test [9].
As for `C[N+]1(CCF)[C@@H]2CC[C@H]1CC(OC(=O)C(O)(c1ccccc1)c1ccccc1)C2` (some centres undefined), the Potency result in test [2], in test [3], in test [10], in test [5], in test [6] and in [7] was “inactive” each time. Moreover, the result in test [8] and in [9] was inactive.
For `C[C@]12CC[C@H]3[C@@H](CCC4=CC(=O)CC[C@@H]43)[C@@H]1CC[C@@H]2OC(=O)CCC1CCCCC1`, the Potency result in [1], in test [2], in test [10], in [4], in test [6] and in [7] was “inactive” each time. Besides, the call in test [8] and in test [9] was inactive.
Consider `C[C@@H]1CC2=CC(=O)CC[C@@H]2[C@H]2CC[C@@]3(C)[C@@H](CC[C@]3(C)O)[C@@H]21`, for which the Potency entry in test [1], in test [2], in test [3], in [4], in test [6] and in [7] was “inactive” in each case. Moreover, the compound was classed as inactive in test [8] and in [9].
Turning to `CN1C(=O)NC(=O)C(C)(C2=CCCCC2)C1=O` (centres undefined), the Potency result in [2], in test [3], in [5], in [6] and in [7] was “inactive” in each case. Besides, the outcome in test [8] and in test [9] was inactive.
`COc1cccc([C@@]2(O)CCCC[C@@H]2CN(C)C)c1`: the Potency entry in test [2], in test [3], in test [5], in test [6] and in test [7] was “inactive” throughout. For the same compound, the call in test [8] and in test [9] was inactive.
As for `CCN(CC)C(=O)[C@@H]1C=C2c3cccc4[nH]cc(c34)C[C@H]2N(C)C1`, the Potency entry in test [2], in test [4], in test [5], in test [6] and in [7] was “inactive” each time. Also, in [3], the Potency was 71300 nM (active). Also, the call in [8] and in [9] was inactive.
Take `O=C(CCCN1CCC2(CC1)C(=O)NCN2c1ccccc1)c1ccc(F)cc1`: the Potency entry in test [2], in [3], in test [4], in [6] and in test [7] was “inactive” each time. The result in test [8] and in [9] was inactive.
In the case of `CCN[C@H](C)Cc1cccc(C(F)(F)F)c1`, the Potency result in test [2], in test [3], in [4], in test [5], in test [6] and in [7] was “inactive” each time. For the same compound, the outcome in test [8] and in test [9] was inactive.
As for `O=P1(N(CCCl)CCCl)NCCCO1` (centres undefined), the Potency entry in test [2], in test [3], in [10], in test [5], in test [6] and in test [7] was “inactive” throughout. Besides, the compound was classed as inactive in test [8] and in [9].
In the case of `C[C@]12CC[C@@H]3c4ccc(OC(=O)N(CCCl)CCCl)cc4CC[C@H]3[C@@H]1CC[C@@H]2OP(=O)(O)O`, the Potency result in test [2], in test [3], in [4], in test [5], in test [6] and in test [7] was “inactive” in each case. For the same compound, the compound was called inactive in test [8] and in test [9].
Turning to `CN1CC[C@]23c4c5ccc(O)c4O[C@H]2[C@@H](O)C=C[C@H]3[C@H]1C5`, the Potency result in test [3], in test [4], in test [5] and in test [7] was “inactive” throughout. In addition, the call in test [8] and in test [9] was inactive.
For `CNCC(=O)c1ccc(O)c(O)c1`, the Potency result in test [2], in test [3], in [5], in test [6] and in test [7] was “inactive” each time. The compound was called inactive in test [8] and in [9].
Take `COc1cccc2c1C(=O)c1c(O)c3c(c(O)c1C2=O)C[C@@](O)(C(=O)CO)CC3OC1CC(N2CCOC(OC)C2)C(O)C(C)O1` (some centres undefined): the Potency in [2] is 26.6 nM (active); in test [10], 69.2 nM (active); in test [4] it was 59.6 nM (active); in [5] it was 34.7 nM (active); in test [6] it was 84.1 nM (active); in [7], 21.1 nM (active). Also, the compound was classed as inactive in test [9].
For `CNC(C)(C)Cc1ccccc1`, the Potency result in test [2], in test [3], in [4], in test [5], in test [6] and in [7] was “inactive” each time. The result in test [8] and in test [9] was inactive.
For `O=C1OC(CCN2CCCCC2)OC1(c1ccccc1)c1ccccc1` (centres undefined), the Potency in [3] is 4730 nM (active). Besides, the Potency result in [10], in test [4], in test [5] and in test [6] was “inactive” throughout. In addition, the call in test [8] and in test [9] was inactive.
Consider `Clc1cccc(SC2CCNCC2)n1`, for which the Potency result in test [2], in [3], in test [10], in [5], in test [6] and in test [7] was “inactive” throughout. Also, the compound was classed as inactive in test [8] and in test [9].
Turning to `CC(C)(N)Cc1ccccc1Cl`, the Potency entry in [2], in test [3], in [4], in test [5], in test [6] and in test [7] was “inactive” in each case. Besides, the result in [8] and in test [9] was inactive.
For the compound `CC(C)C[C@H](CN)CC(=O)O`, the Potency result in test [3], in test [4], in [5], in [6] and in [7] was “inactive” each time. The outcome in [8] and in test [9] was inactive.
Take `O=[N+]([O-])O[C@H]1CO[C@H]2[C@@H]1OC[C@H]2O[N+](=O)[O-]`: the Potency result in [2], in test [3], in test [4], in [5], in test [6] and in test [7] was “inactive” throughout. Besides, the compound was called inactive in test [8] and in [9].
Regarding `Oc1ccc(Cl)cc1`, the Potency entry in [2], in test [3], in test [4], in test [5], in test [6] and in test [7] was “inactive” throughout. Moreover, the outcome in test [8] and in test [9] was inactive.
As to `COc1cc(CCN)cc(OC)c1OC`, the Potency result in test [2], in [3], in test [4], in test [5], in test [6] and in test [7] was “inactive” each time. Also, the outcome in test [8] and in [9] was inactive.
As to `C[C@]12Cc3cn[nH]c3C[C@@H]1CC[C@@H]1[C@@H]2CC[C@@]2(C)[C@H]1CC[C@]2(C)O`, the Potency result in [10], in test [6] and in test [7] was “inactive” in each case. For the same compound, the outcome in test [8] and in test [9] was inactive.
For the compound `c1ccc(N2CCNCC2)cc1`, the Potency entry in test [2], in [3], in [4], in test [5], in [6] and in [7] was “inactive” each time. For the same compound, the outcome in [8] and in test [9] was inactive.
In the case of `COC(=O)C(Cl)C(=O)OC`, the Potency result in test [2], in test [3], in test [5], in [6] and in test [7] was “inactive” each time. For the same compound, the result in test [8] and in test [9] was inactive.
Consider `O=C(N/N=C/c1ccc([N+](=O)[O-])o1)c1cc([N+](=O)[O-])cc([N+](=O)[O-])c1O`, for which the Potency entry in test [2], in test [3], in [4], in test [5], in [6] and in test [7] was “inactive” in each case. Moreover, the call in test [8] and in [9] was inactive.
As to `CC(Cc1ccccc1)NCCn1cnc2c1c(=O)n(C)c(=O)n2C` (centres undefined), the Potency entry in test [2], in [3], in test [4], in test [5], in test [6] and in test [7] was “inactive” in each case. Moreover, the compound was classed as inactive in test [8] and in test [9].
Take `O=C1c2ccccc2C(=O)c2ccccc21`: the Potency entry in test [2], in test [3], in test [5], in test [6] and in test [7] was “inactive” in each case. Further, the outcome in [8] and in test [9] was inactive.
Consider `Cc1ncsc1CCCl`, for which the Potency entry in [2], in test [3], in test [4], in test [5], in test [6] and in test [7] was “inactive” in each case. For the same compound, the outcome in test [8] and in test [9] was inactive.
